Results as given in paper PMC5540273 (PLoS ONE, 2017).

What was measured:
Conditions in all cases: concentration: 1 μM, replicates: in singlicate; n = 1
PFTK1 = test system: T1, PFTK1
T1 construct: gene CDK14

PHKG1 = test system: PHKG1
PHKG2 = test system: PHKG2
PIK3C2B = test system: PIK3C2B
PIK3C2G = test system: PIK3C2G
PIK3CA = test system: PIK3CA
PIK3CB = test system: PIK3CB
PIK3CD = test system: PIK3CD
PIK3CG = test system: PIK3CG
PIK4CB = test system: T2, PIK4CB
T2 construct: gene PI4KB

PIKFYVE = test system: PIKFYVE
PIM1 = test system: PIM1
PIM2 = test system: PIM2
PIM3 = test system: PIM3
PIP5K1A = test system: PIP5K1A
PIP5K1C = test system: PIP5K1C
PIP5K2B = test system: PIP5K2B
PIP5K2C = test system: T3, PIP5K2C
T3 construct: gene PIP4K2C

PKAC-alpha = test system: T4, PKAC-alpha
T4 construct: gene PRKACA

PKAC-beta = test system: T5, PKAC-beta
T5 construct: gene PRKACB
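Also: KINOMEscan kinase panel screen.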

Row | SMILES | %Inh (PFTK1) | %Inh (PHKG1) | %Inh (PHKG2) | %Inh (PIK3C2B) | %Inh (PIK3C2G) | %Inh (PIK3CA) | %Inh (PIK3CB) | %Inh (PIK3CD) | %Inh (PIK3CG) | %Inh (PIK4CB) | %Inh (PIKFYVE) | %Inh (PIM1) | %Inh (PIM2) | %Inh (PIM3) | %Inh (PIP5K1A) | %Inh (PIP5K1C) | %Inh (PIP5K2B) | %Inh (PIP5K2C) | %Inh (PKAC-alpha) | %Inh (PKAC-beta)
1 | Cl.Nc1ncnc2occ(-c3ccc(NC(=O)Nc4cc(C(F)(F)F)ccc4F)cc3)c12 [SB-707548] | 79% | 0% | 8% | 0% | 23% | 0% | 8% | 27% | 6% | 0% | 25% | 23% | 0% | 0% | 28% | 57% | 36% | 45% | 9% | 0%
2 | [2H]C([2H])(c1cccc(C(F)(F)F)c1C)n1ccn2c(=O)nc(N3CCOCC3)cc12 [GSK2336394] | 12% | 0% | 0% | 0% | 0% | 0% | 97.5% | 38% | 0% | 0% | 0% | 0% | 0% | 0% | 0% | 31% | 4% | 0% | 0% | 12%
3 | CC(=O)Nc1ccc(COc2ccc(Nc3ccnc4cc(-c5ccccn5)ccc34)cc2)cc1.Cl [GW440148] | 25% | 0% | 0% | 0% | 0% | 2% | 100% | 7% | 14% | 16% | 2% | 17% | 0% | 0% | 0% | 44% | 0% | 23% | 0% | 0%
4 | O=c1cc(N2CCOCC2)nc2n(Cc3cccc(F)c3)ccn12 [GSK2297430] | 12% | 0% | 0% | 0% | 0% | 0% | 99% | 6% | 0% | 0% | 0% | 11% | 0% | 0% | 0% | 21% | 21% | 0% | 12% | 12%
5 | CSc1ccc(-c2cc3ncnc(SCC(=O)O)c3s2)cc1 | 3% | 0% | 0% | 0% | 0% | 0% | 0% | 8% | 2% | 0% | 28% | 0% | 0% | 0% | 0% | 0% | 20% | 7% | 0% | 0%
6 | NS(=O)(=O)CCc1cccc(Nc2nccc(-c3c(-c4cccc(NC(=O)c5c(F)cccc5F)c4)nn4ccccc34)n2)c1 [GSK336735] | 26% | 0% | 4% | 0% | 0% | 0% | 0% | 0% | 0% | 0% | 0% | 0% | 0% | 0% | 0% | 36% | 0% | 17% | 38% | 37%
7 | COc1ccc(Nc2nccc(N3CCC(NC(=O)Nc4cc(C)ccc4C)C3)n2)cc1 (centres unmarked) [GSK1379741] | 2% | 0% | 0% | 0% | 0% | 0% | 0% | 0% | 0% | 23% | 0% | 0% | 0% | 0% | 1% | 25% | 10% | 9% | 0% | 0%
8 | O=C(NCCCN1CCOCC1)c1cccc(Nc2nccc(Nc3ccc(Oc4ccccc4)cc3)n2)c1 [GW663929] | 43% | 0% | 14% | 6% | 0% | 12% | 18% | 7% | 11% | 21% | 37% | 22% | 0% | 4% | 18% | 0% | 0% | 83% | 4% | 0%
9 | COc1ccc(Nc2ncc(C#N)c(Nc3ccccc3C(N)=O)n2)cc1N1CCN(C)CC1.Cl [GSK1558669] | 99.4% | 89% | 85% | 0% | 0% | 0% | 0% | 0% | 0% | 15% | 94.4% | 97.4% | 0% | 93.3% | 56% | 65% | 90% | 90.6% | 76% | 76%
10 | COCCNC(=O)c1ccc(-c2cc(C(=O)NC3CC3)cc(F)c2C)cc1 [GW868318] | 18% | 6% | 0% | 0% | 38% | 28% | 49% | 42% | 29% | 40% | 43% | 15% | 3% | 29% | 1% | 0% | 0% | 0% | 9% | 37%
